BAZ2B block: inhibitors of human BAZ2B bromodomain; 360,000 tested, 4.4% active; Q9UIF8; Potency, µM (series often up to 114 µM), for inactives: top-dose activity change, negative = inhibition, most hits filed as inhibitors; AlphaScreen BAZ2B-H3K14Ac peptide displacement; note: % is set by controls: 0 for no effect and ±100 for the full control effect; nearly all actives have a fitted effect of over 60% in size
Target sequence (Q9UIF8 whole entry, looked up): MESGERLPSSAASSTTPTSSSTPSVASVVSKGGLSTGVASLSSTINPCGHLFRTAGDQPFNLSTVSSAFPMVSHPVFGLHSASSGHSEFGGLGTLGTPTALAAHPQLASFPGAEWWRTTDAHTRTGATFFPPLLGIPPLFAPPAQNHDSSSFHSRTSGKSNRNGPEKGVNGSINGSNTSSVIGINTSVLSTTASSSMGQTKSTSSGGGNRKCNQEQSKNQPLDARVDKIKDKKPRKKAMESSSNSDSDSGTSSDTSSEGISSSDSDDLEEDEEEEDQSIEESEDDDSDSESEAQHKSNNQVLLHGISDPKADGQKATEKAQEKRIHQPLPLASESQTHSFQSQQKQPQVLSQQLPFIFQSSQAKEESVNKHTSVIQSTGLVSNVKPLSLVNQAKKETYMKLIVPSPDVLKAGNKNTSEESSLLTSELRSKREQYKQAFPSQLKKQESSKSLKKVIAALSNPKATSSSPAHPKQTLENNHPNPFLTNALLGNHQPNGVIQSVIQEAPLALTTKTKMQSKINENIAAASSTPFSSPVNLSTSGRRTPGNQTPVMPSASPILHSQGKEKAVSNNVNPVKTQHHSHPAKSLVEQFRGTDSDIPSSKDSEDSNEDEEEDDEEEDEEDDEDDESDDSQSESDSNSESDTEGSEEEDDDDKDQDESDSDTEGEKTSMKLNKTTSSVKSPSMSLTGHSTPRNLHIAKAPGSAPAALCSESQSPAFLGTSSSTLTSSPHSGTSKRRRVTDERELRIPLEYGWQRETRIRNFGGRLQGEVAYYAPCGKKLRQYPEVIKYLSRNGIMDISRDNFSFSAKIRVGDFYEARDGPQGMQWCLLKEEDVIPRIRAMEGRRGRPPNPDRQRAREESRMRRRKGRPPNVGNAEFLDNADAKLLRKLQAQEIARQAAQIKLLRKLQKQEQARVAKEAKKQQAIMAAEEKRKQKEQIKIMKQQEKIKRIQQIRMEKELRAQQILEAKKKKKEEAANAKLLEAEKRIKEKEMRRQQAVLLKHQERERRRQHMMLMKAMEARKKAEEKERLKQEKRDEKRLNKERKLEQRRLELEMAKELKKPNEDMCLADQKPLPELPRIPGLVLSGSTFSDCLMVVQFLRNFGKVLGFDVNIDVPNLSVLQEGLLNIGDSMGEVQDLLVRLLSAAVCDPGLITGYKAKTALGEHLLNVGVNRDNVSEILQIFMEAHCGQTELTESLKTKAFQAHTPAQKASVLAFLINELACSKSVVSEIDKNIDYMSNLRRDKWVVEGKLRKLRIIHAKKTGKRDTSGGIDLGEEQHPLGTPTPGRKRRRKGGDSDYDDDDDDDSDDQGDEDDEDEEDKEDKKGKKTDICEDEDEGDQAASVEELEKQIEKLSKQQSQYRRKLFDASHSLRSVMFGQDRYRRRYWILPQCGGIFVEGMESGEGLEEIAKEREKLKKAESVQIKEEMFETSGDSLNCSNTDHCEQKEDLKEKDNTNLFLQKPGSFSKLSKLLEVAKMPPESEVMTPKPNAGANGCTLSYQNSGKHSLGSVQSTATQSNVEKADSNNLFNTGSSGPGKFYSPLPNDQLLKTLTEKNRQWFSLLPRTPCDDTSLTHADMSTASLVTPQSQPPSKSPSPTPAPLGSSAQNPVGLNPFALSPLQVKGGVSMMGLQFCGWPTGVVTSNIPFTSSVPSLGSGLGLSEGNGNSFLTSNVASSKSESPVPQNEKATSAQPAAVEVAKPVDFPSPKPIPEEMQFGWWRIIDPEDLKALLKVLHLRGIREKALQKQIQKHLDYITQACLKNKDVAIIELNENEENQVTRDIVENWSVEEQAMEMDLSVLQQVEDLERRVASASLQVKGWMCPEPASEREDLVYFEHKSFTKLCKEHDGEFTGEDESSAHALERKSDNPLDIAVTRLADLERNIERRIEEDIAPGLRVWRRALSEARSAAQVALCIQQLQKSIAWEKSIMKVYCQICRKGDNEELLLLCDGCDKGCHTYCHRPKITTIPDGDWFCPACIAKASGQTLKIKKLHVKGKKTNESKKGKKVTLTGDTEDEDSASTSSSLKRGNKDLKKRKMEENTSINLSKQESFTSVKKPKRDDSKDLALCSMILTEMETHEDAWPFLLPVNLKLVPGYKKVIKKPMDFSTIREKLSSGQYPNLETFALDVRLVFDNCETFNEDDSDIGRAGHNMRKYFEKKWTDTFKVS
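BAZ2B (50 nM) with biotin-H3(5-23)K14Ac peptide (50 nM) in PBS pH 7.4, 0.01% Tween-20, preformed 30 min, then compound 30 min at room temperature; top concentration 110uM. AlphaScreen streptavidin donor/nickel chelate acceptor beads (10 ug/mL final), 20 min dark, signal read.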
GLS inh: glutaminase GLS (human) inhibition | O94925 | GLS enzymatic activity, qHTS titration | Potency, µM (titrated, usually from 45.5 µM), inactives show at the highest dose activity change, negative = inhibition, most hits filed as inhibitors | 410,000 tested, 0.21% active; note: % is set by controls: 0 for no effect and ±100 for the full control effect
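Two-point fluorescence kinetic (t0, 30 min RT) for hKGA; glutamate detected via glutamate oxidase–HRP–Amplex Red. Substrate: 1 mM L-glutamine solution; buffer 45 mM KH2PO4, pH 8.2.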
JMJD2A Tudor: blocks the human JMJD2A Tudor domain; O75164; AlphaScreen JMJD2A-Tudor / H3K4me3 peptide binding; Potency, µM (highest dose often 114 µM), for the others: at the highest dose activity change, negative = inhibition, hits mostly inhibitors; 390,000 tested, 4.4% active; AID 504339; note: % is set by controls: 0 for no effect and ±100 for the full control effect; nearly all actives have a fitted effect of over 50% in size
G9a block: G9a (human) methyltransferase inhibition | 350,000 tested, 8.8% active | G9a H3K9 monomethylation, AlphaScreen, 2 h | Q96KQ7 | Potency, µM (doses to about 102 µM), without a hit: top-dose activity, negative = inhibition, hits mostly inhibitors | AID 504332; note: % is set by controls: 0 for no effect and ±100 for the full control effect; nearly all actives have a fitted effect of over 75% in size
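Quantitative HTS format: methyltransferase activity on a biotin-tagged H3K9 peptide is measured by AlphaScreen, using a rabbit anti-monomethyl-H3K9 antibody with streptavidin donor and anti-IgG acceptor beads. Final levels are 20 nM enzyme, 500 nM peptide, 20 uM SAM; 2 h RT.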
HP1b chromo inh: blocks HP1-beta chromodomain binding to methylated histone tails | 390,000 tested, 0.56% active | AID 540317 | AlphaScreen HP1-beta / biotin-H3K9me3 peptide binding | Potency, µM (doses to about 114 µM), inactives show top-dose activity change, negative = inhibition, hits mostly inhibitors; note: nearly all actives have a fitted effect of over 70% in size
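HP1-beta protein (50 nM final) preincubated 30 min at room temperature with biotinylated H3(1-18)K9me3 peptide (50 nM) in PBS pH 7.4, 0.01% Tween-20, then compound added for 30 min. AlphaScreen streptavidin donor/nickel chelate acceptor beads (10 ug/mL final), 30 min dark, luminescence read.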
The depositor's hits bear a star; [ ] = another dose, or the depositor's remark. In the library only some 10% were active in any assay of this set; here they are far more common. Calls come from the whole dose curve; as a rule, active = well fitted curve in the direction sought with a large enough effect; inconclusive = small, poorly fitted or top-dose-only effect, or another doubt; inactive = no such curve, though single readings can be large; an effect the other way counts as inactive or inconclusive. Potency is the fitted concentration of half-maximal effect.

How did O=C(C[n+]1ccc(C(=O)N/N=C/c2ccc(O)cc2)cc1)c1ccccc1 do in these assays?
BAZ2B block: inconclusive; GLS inh: 2.4%; JMJD2A Tudor: -21.9%; G9a block: 14.1µM*; HP1b chromo inh: 33.8%

What do the screens show for `CCCNC(=O)C1(C)CCN(C(=O)c2oc3ccccc3c2C)C1` (centres undefined)?
GLS inh: -20.9%

Results for CCN1CCc2nc3sc(C(=O)N4CCc5ccccc5C4)c(N)c3cc2C1 ?
BAZ2B block: inconclusive; GLS inh: 1.6%; JMJD2A Tudor: 79.4µM*; G9a block: 20µM*; HP1b chromo inh: -19.0%

Results for CCOC(=O)C1CCN(Cc2ccc3ccccc3c2)CC1 ?
BAZ2B block: inconclusive; GLS inh: 2.2%; JMJD2A Tudor: 56.2µM*; G9a block: inconclusive; HP1b chromo inh: inconclusive

What do the screens show for `O=C1CCCC2=C1C(c1ccc(Br)cc1)c1c([nH]c(=S)[nH]c1=O)N2` (centres undefined)?
BAZ2B block: inconclusive; GLS inh: 12.6µM*; JMJD2A Tudor: 39.8µM*; G9a block: 0.794µM*; HP1b chromo inh: -24.5%

Results for Cc1nn(-c2ccc(F)cc2)c(-n2cccc2)c1C(=O)NCCCN1CCN(c2ccccc2F)CC1 ?
BAZ2B block: inconclusive; GLS inh: 2.4%; JMJD2A Tudor: -31.0%; G9a block: -37.8%[59 µM]; HP1b chromo inh: 13.3%

Results for C=CCOc1cccc(C(=O)N2CCCC(CCC(=O)NCc3ccccc3F)C2)c1 (centres undefined) ?
BAZ2B block: -0.4%; GLS inh: 18.8%; JMJD2A Tudor: -2.8%; HP1b chromo inh: 28.6%

How did Cn1c(=O)c(Oc2ccc(Cl)cc2)c(O)c2ccccc21 do in these assays?
BAZ2B block: 2.8%; GLS inh: 6.5%; JMJD2A Tudor: -0.7%; G9a block: 79.4µM*; HP1b chromo inh: 34.2%

Results for CCOC(=O)c1ccc(CNc2ncnc3nc[nH]c23)cc1 ?
JMJD2A Tudor: -14.6%[57.1 µM]; HP1b chromo inh: 23.6%[57 µM]

Results for O=C(CSc1nc2scc(-c3ccco3)c2c(=O)n1-c1ccccc1)NCC1CCCO1 (centres undefined) ?
BAZ2B block: 35.5µM*; JMJD2A Tudor: inconclusive; G9a block: 8.91µM*; HP1b chromo inh: 3.4%

How did CCN(CC)S(=O)(=O)c1ccc(N2CCOCC2)c(NC(=O)CC(C)(C)C)c1 do in these assays?
BAZ2B block: 12.4%; GLS inh: -5.1%; JMJD2A Tudor: -28.1%; G9a block: 79.4µM*; HP1b chromo inh: 5.1%

How did O=C(N/N=C/C(Cl)=C/c1ccccc1)c1ccccc1F do in these assays?
BAZ2B block: -16.4%; GLS inh: 6.8%; JMJD2A Tudor: -27.1%; G9a block: 31.6µM*; HP1b chromo inh: -18.2%

What do the screens show for `Cc1nc(S(=O)(=O)c2ccc(Cl)cc2)c(NCc2ccccc2)o1`?
BAZ2B block: -5.7%; GLS inh: 3.2%; JMJD2A Tudor: 1.4%; G9a block: 44.7µM*; HP1b chromo inh: 45.3%

How did O=C(CC1CC2CCC1C2)N1CCN(S(=O)(=O)c2ccc(C(F)(F)F)cc2)CC1 (centres undefined) do in these assays?
GLS inh: -2.5%

How did COc1ccccc1NC(C)C(=O)N/N=C/c1cccs1 (centres undefined) do in these assays?
BAZ2B block: inconclusive; GLS inh: 0.9%; JMJD2A Tudor: -26.1%; G9a block: -4.9%; HP1b chromo inh: -2.6%

How did CCCN1CCN(CCCNC(=O)Cn2nc(C)n3c(cc4cc(OC)ccc43)c2=O)CC1 do in these assays?
BAZ2B block: 0.1%; GLS inh: -0.9%; JMJD2A Tudor: -14.3%; HP1b chromo inh: 41.8%

Results for Oc1c(C(c2ccccc2)N2CCCCC2)ccc2ccccc12 (centres undefined) ?
GLS inh: 11.8%
